Records with an inconclusive call do not appear. Active and inactive are the calls of the source. Calls follow the shape of the dose curve; as a rule, active = well fitted curve in the direction sought with a large enough effect in the repeat runs; inconclusive = weak or mixed curves; inactive = no such curve, though single readings can be large; an effect the other way counts as inactive or inconclusive. Where a SMILES comes first, the peptide text is derived from it. [ ]: non-standard residue; d: D form. pGlu = O=C1CC[C@@H](C(=O)O)N1
What was measured:
[1] = Human pregnane X receptor (PXR) small molecule agonists, qHTS cell viability counter screen (AID 1346977); also: nearly all actives have a fitted effect of over 50% in size
In short: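 PXR-Luc HepG2 cells (2,000/well, 5% charcoal-stripped FBS) preincubated 5 hr, then exposed to compounds 24 hr at 37 C. Viability read in the same wells by CellTiter-Fluor fluorescence, reagent added at 23 hr, 1 hr incubation.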

[2] = Caspase-3/7 induction in HepG2 cells by small molecules, qHTS assay (AID 1346978); also: nearly all actives have a fitted effect of over 15% in size
In short: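 Wild-type HepG2 cells (2,000/well) were settled 5 h at 37 C, 5% CO2, then exposed to compounds in DMSO for 17 h. Caspase-3/7 activity was read by luminescence 30 min after adding Caspase-Glo 3/7 reagent at room temperature.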

[3] = Caspase-3/7 induction in CHO-K1 cells by small molecules, qHTS cell viability counter screen (AID 1346979); also: nearly all actives have a fitted effect of over 35% in size
In short: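 Wild-type CHO-K1 cells (1,500/well) treated with compound after 5 h plating; after 16 h at 37C, viability read as CellTiter-Fluor fluorescence following 1 h reagent incubation, in the same wells as the caspase read.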

[4] = Caspase-3/7 induction in CHO-K1 cells by small molecules, qHTS assay (AID 1346980); also: nearly all actives have a fitted effect of over 15% in size
In short: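 Wild-type cells were seeded at 1,500 per well and settled 5 hr at 37 C, 5% CO2, then exposed to DMSO-dissolved compounds for 17 hr. Caspase-Glo 3/7 reagent was added, and luminescence was read after 30min at room temperature.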

[5] = Caspase-3/7 induction in HepG2 cells by small molecules, qHTS cell viability counter screen (AID 1346981); also: series mostly up to about 92 µM; nearly all actives have a fitted effect of over 30% in size
In short: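 Wild-type HepG2 cells, 2,000/well, settled 5 hr at 37 C, 5% CO2 before compound addition. Viability read by CellTiter-Fluor fluorescence, reagent added after 16 hr compound exposure, then 1 hr at 37C, in the same wells as the caspase read.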

[6] = biological target: Nuclear receptor subfamily 1 group I member 2 (Homo sapiens) (UniProt O75469); experiment: Human pregnane X receptor (PXR) small molecule agonists, qHTS assay (AID 1346982); also: nearly all actives have a fitted effect of over 35% in size; also: potency is read from the fitted curve at half-maximal effect
Nuclear receptor subfamily 1 group I member 2 (Homo sapiens), sequence (O75469 whole entry, looked up): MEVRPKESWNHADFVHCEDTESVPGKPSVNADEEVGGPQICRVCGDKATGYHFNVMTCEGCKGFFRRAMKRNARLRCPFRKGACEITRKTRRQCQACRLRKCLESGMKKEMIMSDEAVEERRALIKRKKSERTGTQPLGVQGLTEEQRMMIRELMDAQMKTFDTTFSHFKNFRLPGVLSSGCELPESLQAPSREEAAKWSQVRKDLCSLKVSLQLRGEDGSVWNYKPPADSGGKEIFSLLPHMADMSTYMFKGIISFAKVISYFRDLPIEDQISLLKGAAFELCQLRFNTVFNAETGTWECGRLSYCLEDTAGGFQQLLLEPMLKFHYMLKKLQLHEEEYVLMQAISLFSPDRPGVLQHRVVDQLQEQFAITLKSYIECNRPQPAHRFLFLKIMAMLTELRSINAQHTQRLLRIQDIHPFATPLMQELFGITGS
In short: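 PXR-Luc HepG2 reporter cells (CYP3A4-driven luciferase) in 5% charcoal-stripped FBS medium, plated 5 h before compound addition, then treated 24 h at 37C. Luciferase read by ONE-Glo luminescence after 30 min at room temperature.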

[7] = biological target: Cytochrome P450 2D6 (Homo sapiens) (UniProt P10635); experiment: Cytochrome P450 Family 2 Subfamily D Member 6 (CYP2D6) small molecule antagonists: luciferase reporter qHTS assay (AID 1671196); also: nearly all actives have a fitted effect of over 50% in size; also: potency is read from the fitted curve at half-maximal effect; as to activity change, negative = inhibition: series mostly up to about 120 µM
Cytochrome P450 2D6 (Homo sapiens), sequence (P10635 whole entry, looked up): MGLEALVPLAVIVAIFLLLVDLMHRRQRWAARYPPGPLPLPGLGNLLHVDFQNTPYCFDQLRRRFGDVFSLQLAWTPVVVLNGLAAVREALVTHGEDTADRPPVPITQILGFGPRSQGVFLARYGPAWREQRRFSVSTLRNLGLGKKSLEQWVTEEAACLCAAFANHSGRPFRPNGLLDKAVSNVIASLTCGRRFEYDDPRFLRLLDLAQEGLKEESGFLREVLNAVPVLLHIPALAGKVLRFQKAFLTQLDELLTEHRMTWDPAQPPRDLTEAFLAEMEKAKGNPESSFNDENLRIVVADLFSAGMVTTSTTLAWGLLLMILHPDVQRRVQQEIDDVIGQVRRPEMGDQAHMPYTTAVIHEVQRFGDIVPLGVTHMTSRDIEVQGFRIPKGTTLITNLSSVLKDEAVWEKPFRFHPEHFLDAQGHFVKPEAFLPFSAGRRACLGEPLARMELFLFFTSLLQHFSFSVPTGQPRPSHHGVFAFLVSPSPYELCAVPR
In short: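 Cell-free P450-Glo system: CYP2D6 with proluciferin substrate was pre-incubated with compound for 10 min, then reacted with NADPH regeneration for 1 h at room temperature. Luciferin product was detected after 20 min, and data were reported as relative luminescence units.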

[8] = biological target: Nuclear receptor subfamily 1 group I member 2 (Rattus norvegicus) (UniProt Q9R1A7); experiment: Rat pregnane X receptor (rPXR) activation by small molecules, qHTS assay (AID 1346983); settings: rPXR luciferase reporter cells, One-Glo luminescence, 24 h; max activation: active compounds read high; also: nearly all actives have a fitted effect of over 20% in size
Nuclear receptor subfamily 1 group I member 2 (Rattus norvegicus), sequence (Q9R1A7 whole entry, looked up): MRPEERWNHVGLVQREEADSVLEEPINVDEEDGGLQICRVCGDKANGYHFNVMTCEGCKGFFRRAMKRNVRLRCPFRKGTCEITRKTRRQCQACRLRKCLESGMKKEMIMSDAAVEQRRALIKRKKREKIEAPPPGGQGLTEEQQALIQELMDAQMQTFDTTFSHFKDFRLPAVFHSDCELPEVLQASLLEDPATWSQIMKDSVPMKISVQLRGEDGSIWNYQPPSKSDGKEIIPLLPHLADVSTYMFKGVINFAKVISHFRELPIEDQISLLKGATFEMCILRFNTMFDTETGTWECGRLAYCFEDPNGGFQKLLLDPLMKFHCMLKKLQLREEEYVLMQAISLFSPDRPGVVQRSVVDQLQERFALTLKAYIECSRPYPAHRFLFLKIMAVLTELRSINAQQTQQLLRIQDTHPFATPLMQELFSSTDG
In short: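 Cell-based rPXR luciferase reporter assay, 2,000 cells per well, rested 5hr at 37 C before compound addition in DMSO, then 24 hr at 37 C. One-Glo reagent was added and luminescence read after 30 min at room temperature.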
% is scaled to controls: 0 for no effect and ±100 for the full control effect.

CCNC(=O)[C@@H]1CCCN1C(=O)[C@H](CCCN=C(N)N)NC(=O)[C@H](CC(C)C)NC(=O)CNC(=O)[C@H](Cc1ccc(O)cc1)NC(=O)[C@H](CO)NC(=O)[C@H](Cc1c[nH]c2ccccc12)NC(=O)[C@H](Cc1cnc[nH]1)NC(=O)[C@@H]1CCC(=O)N1 ([pGlu]HWSYGLRP-NHEt)
inactive: Potency [1] | outcome [2] | Potency [3] | outcome [4] | Potency [5] | Potency [6] | Potency [7]

CCCOC(=O)CC
inactive: Potency [1] | outcome [2] | Potency [3] | outcome [4] | Potency [5] | Potency [6] | Potency [7]

Cc1ccc(-c2ccccc2C#N)cc1
inactive: Potency [1] | outcome [2] | Potency [3] | outcome [4] | Potency [5] | Potency [6] | Potency [7]

CCOC(=O)C1=NOC(c2ccccc2)(c2ccccc2)C1
inactive: Potency [1] | outcome [2] | Potency [3] | outcome [4] | Potency [5] | Potency [7]
active: Potency [6] 68.6 µM

NC(=O)Cc1cccc2ccccc12
inactive: Potency [1] | outcome [2] | Potency [3] | outcome [4] | Potency [5] | Potency [6] | Potency [7]

Cc1ccccc1N=C(N)N=C(N)N
inactive: Potency [1] | outcome [2] | Potency [3] | outcome [4] | Potency [5] | Potency [6]
active: Potency [7] 7.96 µM

CCCC(C)C(=O)OCC (configuration not stated)
inactive: Potency [1] | outcome [2] | Potency [3] | outcome [4] | Potency [5] | Potency [6] | Potency [7]

Cc1coc2ccccc2c1=O
inactive: Potency [1] | outcome [2] | Potency [3] | outcome [4] | Potency [5] | Potency [6] | Potency [7]

CCOC(=O)C(=O)CCCCCCl
active: Potency [7] 38.9 µM
inactive: Potency [1] | outcome [2] | Potency [3] | outcome [4] | Potency [5] | Potency [6]

CC(CO)(CO)[N+](=O)[O-]
inactive: Potency [1] | outcome [2] | Potency [3] | outcome [4] | Potency [5] | Potency [6] | Potency [7]

CC12CCC(C(=O)C1=O)C2(C)C (configuration not stated)
inactive: Potency [1] | outcome [2] | Potency [3] | outcome [4] | Potency [5] | Potency [6] | Potency [7]

c1ccc(CCc2ccccc2)cc1
inactive: Potency [1] | outcome [2] | Potency [3] | outcome [4] | Potency [5] | Potency [6] | Potency [7]

CCCCCCCCCC[N+](C)(C)[O-]
inactive: Potency [1] | outcome [2] | Potency [3] | outcome [4] | Potency [5] | Potency [6]
active: Potency [7] 35.6 µM

CCN(C=O)CC
inactive: Potency [1] | outcome [2] | Potency [3] | outcome [4] | Potency [5] | Potency [6]
active: Potency [7] 72.9 µM

CCCn1cc[n+](C)c1C
inactive: Potency [1] | outcome [2] | Potency [3] | outcome [4] | Potency [5] | Potency [6] | Potency [7]

CN(C)CCN(C)CCN(C)C
active: Potency [6] 29.6 µM
inactive: Potency [1] | outcome [2] | Potency [3] | outcome [4] | Potency [5] | Potency [7]

COC(=O)Nc1ccc(Cl)c(Cl)c1
active: Potency [6] 60.8 µM
inactive: Potency [1] | outcome [2] | Potency [3] | outcome [4] | Potency [5] | Potency [7]

CC1=NN(c2cccc(S(=O)(=O)O)c2)C(=O)C1
inactive: Potency [1] | outcome [2] | Potency [3] | outcome [4] | Potency [5] | Potency [6] | Potency [7]

CC(CC=O)CC(C)(C)C (configuration not stated)
active: Potency [6] 54.5 µM
inactive: Potency [1] | outcome [2] | Potency [3] | outcome [4] | Potency [5] | Potency [7]

CCO[Si](OCC)(OCC)c1ccccc1
inactive: Potency [1] | outcome [2] | Potency [3] | outcome [4] | Potency [5] | Potency [6] | Potency [7]

CN(C)CCCN(C)CCCN(C)C
inactive: Potency [1] | outcome [2] | Potency [3] | outcome [4] | Potency [5] | Potency [6] | Potency [7]

OCCCCCO
inactive: Potency [1] | outcome [2] | Potency [3] | outcome [4] | Potency [5] | Potency [6] | Potency [7]

C=COCC1CCC(COC=C)CC1 (configuration not stated)
inactive: Potency [1] | outcome [2] | Potency [3] | outcome [4] | Potency [5] | Potency [6] | Potency [7]

COc1ccnc(CS(=O)c2nc3cc(OC(F)F)ccc3[nH]2)c1OC (configuration not stated)
active: Potency [6] 24.5 µM | Potency [7] 12.7 µM
inactive: Potency [1] | outcome [2] | Potency [3] | outcome [4] | Potency [5]

[Ca+2]
inactive: Potency [1] | outcome [2] | Potency [3] | outcome [4] | Potency [5] | Potency [6]
active: Potency [7] 35.6 µM

NC(CCC(=O)O)C(=O)O (configuration not stated)
active: Potency [7] 31 µM
inactive: Potency [1] | outcome [2] | Potency [3] | outcome [4] | Potency [5] | Potency [6]

C[N+]1(CC2COC(c3ccccc3)(c3ccccc3)O2)CCCCC1 (configuration not stated)
inactive: activity change, negative = cytotoxicity [1] -0.185% [at 19 µM] | caspase activation [2] -0.482% [at 19 µM] | activity change, negative = cytotoxicity [3] 2.24% [at 19 µM] | caspase-3/7 activation [4] -0.436% [at 19 µM] | activity change, negative = cytotoxicity [5] 9.88% [at 19 µM] | activation [6] 5.26% [at 19 µM]
active: Potency [7] 1.69 µM

O=S(=O)(O)c1cccc2c(S(=O)(=O)O)cccc12
inactive: Potency [1] | outcome [2] | Potency [3] | outcome [4] | Potency [5] | Potency [6] | Potency [7]

CC(=O)c1ccccc1[N+](=O)[O-]
active: Potency [6] 30.1 µM
inactive: Potency [1] | outcome [2] | Potency [3] | outcome [4] | Potency [5] | Potency [7]

CCN1CCOCC1
active: Potency [7] 6.21 µM
inactive: Potency [1] | outcome [2] | Potency [3] | outcome [4] | Potency [5] | Potency [6]

COc1cc(-c2ccc(=O)[nH]n2)ccc1OC(F)F
inactive: Potency [1] | outcome [2] | Potency [3] | outcome [4] | Potency [5]
active: Potency [6] 4.73 µM | Potency [7] 4.36 µM

CCOC(=O)CCC(=O)OCC
inactive: Potency [1] | outcome [2] | Potency [3] | outcome [4] | Potency [5] | Potency [6] | Potency [7]

CCCCOC(=O)CCC(C)=O
inactive: Potency [1] | outcome [2] | Potency [3] | outcome [4] | Potency [5] | Potency [6] | Potency [7]

CCCCCC(=O)OCCc1ccccc1
inactive: Potency [1] | outcome [2] | Potency [3] | outcome [4] | Potency [5] | Potency [6] | Potency [7]

CC(=O)c1cnccn1
inactive: Potency [1] | outcome [2] | Potency [3] | outcome [4] | Potency [5] | Potency [6] | Potency [7]

CCC(=O)OCc1ccccc1
inactive: Potency [1] | outcome [2] | Potency [3] | outcome [4] | Potency [5] | Potency [6] | Potency [7]

CO[Si](C)(OC)c1ccccc1
inactive: Potency [1] | outcome [2] | Potency [3] | outcome [4] | Potency [5] | Potency [7]
active: Potency [6] 30.6 µM

CCCCc1ccc2c(n1)[C@@H](c1ccc(OC)cc1C[C@H](C)C(=O)O)[C@H](C(=O)O)[C@H]2c1ccc2c(c1)OCO2
inactive: Potency [1] | outcome [2] | Potency [3] | outcome [4] | Potency [5] | Potency [6]
active: Potency [7] 71 µM

CC(=O)C1CCCCC1=O (configuration not stated)
inactive: Potency [1] | outcome [2] | Potency [3] | outcome [4] | Potency [5] | Potency [6] | Potency [7]

CC1=CC(=O)[C@H]2C[C@@H]1C2(C)C
inactive: Potency [1] | outcome [2] | Potency [3] | outcome [4] | Potency [5] | Potency [6] | Potency [7]

CC1(C)[C@@H]2CC[C@@]1(C)[C@H](O)C2
inactive: Potency [1] | outcome [2] | Potency [3] | outcome [4] | Potency [5] | Potency [6] | Potency [7]

COc1cc(C)nc(-n2nc(C)cc2OC)n1
inactive: Potency [1] | outcome [2] | Potency [3] | outcome [4] | Potency [5] | max activation [8] 0.673%

CCCCN1C=CN(C)C1
inactive: activity change, negative = cytotoxicity [1] -1.91% [at 19 µM] | caspase activation [2] 1.6% [at 19 µM] | activity change, negative = cytotoxicity [3] 5.38% [at 19 µM] | caspase-3/7 activation [4] 0.127% [at 19 µM] | activity change, negative = cytotoxicity [5] -0.522% [at 19 µM] | activation [6] 3.9% [at 19 µM] | activity change, negative = inhibition [7] -17.2% [at 23.6 µM]

CCCCCCC#CC(=O)OC
inactive: Potency [1] | outcome [2] | Potency [3] | outcome [4] | Potency [5] | Potency [6] | Potency [7]

CNCCO
inactive: Potency [1] | outcome [2] | Potency [3] | outcome [4] | Potency [5] | Potency [6] | Potency [7]

C=C(C)C(=O)OCC(O)CO (configuration not stated)
inactive: Potency [1] | outcome [2] | Potency [3] | outcome [4] | Potency [5] | Potency [6] | Potency [7]

CC(C)(CCC(=O)O)C(=O)O
inactive: Potency [1] | outcome [2] | Potency [3] | outcome [4] | Potency [5] | Potency [6] | Potency [7]

Clc1cc(Cl)cc(Cl)c1
inactive: Potency [1] | outcome [2] | Potency [3] | outcome [4] | Potency [5] | Potency [6] | Potency [7]

O=C1CCCCCCCCCCCCCCO1
inactive: Potency [1] | outcome [2] | Potency [3] | outcome [4] | Potency [5] | Potency [6] | Potency [7]

CCC(C)(CN(C)C)OC(=O)c1ccccc1 (configuration not stated)
inactive: Potency [1] | outcome [2] | Potency [3] | outcome [4] | Potency [5] | max activation [8] -1.69%

C=CN1CCCCCC1=O
inactive: Potency [1] | outcome [2] | Potency [3] | outcome [4] | Potency [5] | Potency [6] | Potency [7]

O=S(=O)(O)c1cccc2ccccc12
inactive: Potency [1] | outcome [2] | Potency [3] | outcome [4] | Potency [5] | Potency [6] | Potency [7]
